# Laboratory results from PubChem BioAssay AID488899 (Broad Institute, 2010).
# Out of some 330,000 compounds screened, about 2,800 (0.85%) were called active.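 The calls were made as follows: active = mean inhibition across replicates of 60% or more, whatever share of single replicates reaches that level; inconclusive = some that reach 60%, reason not given; inactive = mean inhibition across replicates below 60%.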 Only a selection was taken, and actives are over-represented in it overall.
# Experiment: inhibitors of MITF-dependent TRPM1 promoter reporter, primary screen, cell-based, SK-MEL-5, single point, luciferase (AID 488899)
# Details: SK-MEL-5 TRPM1 promoter luciferase, 24 h; at 12.5 µM; hits give high values
row,Compound,inhibition
1,CC(C)(c1ccccc1)c1ccc(OCCN)cc1,-6.11% (inactive)
2,CC(C)(C)NC(=O)COc1ccc(CNc2ccc3[nH]c(=O)[nH]c3c2)cc1,0.891% (inactive)
3,COCC(=O)N(C)[C@H]1C[C@H]2c3cc(Oc4ccccc4C)ccc3CCN2C(=O)[C@H]1[C@H](C)O,-16.5% (inactive)
4,CC(C)(C)OC(=O)C[C@H]1C/C=C\C[C@@H](CC(=O)N[C@H](CO)Cc2ccccc2)C(=O)NC[C@@H](c2ccccc2)OC1=O,4.03% (inactive)
5,CC(=O)Nc1ccc(NC(=O)C(C)n2c3ccccc3c3nc(=O)cc(C)n32)cc1 (stereo not drawn),11.5% (inactive)
6,COc1ccc(CS(=O)/C(Cl)=C(/Cl)C(=O)Nc2ccc(OC)nc2)cc1 (stereo not drawn),99.4% (active)
7,COCCSc1nnc(NC(=O)c2cc(OC)c(OC)cc2[N+](=O)[O-])s1,-2.51% (inactive)
8,COc1cc(OC)cc(C(=O)N[C@H](C(=O)Nc2nc3ccccc3[nH]2)C(C)C)c1,71% (active)
9,CNC[C@H](CC1CCCCC1)NC[C@H](NCCC1CCCC1)[C@H](C)O,78.2% (active)
10,Cc1c(N=Nc2ccc(N(C)C)cc2)c(=O)n(-c2ccccc2)n1C,-25.6% (inactive)
11,C#CCOCCOCCOCCNc1nc(N2CCN(C(=O)CCCCCCCCCCNC(=O)[C@H]([C@@H](C)CC)n3cc(CCCCN=C(N)N)nn3)CC2)nc(N2CCN(C(=O)CCCCCCCCCCNC(=O)[C@H](CO)n3cc(CCCSC)nn3)CC2)n1,72.9% (active)
12,CCCOc1ccc(/C=N/NC(=O)C2CC2)c(OCCC)c1,-7.21% (inactive)
13,CC(=O)c1cccc(NC(=O)C2CCN(C(=O)c3ccccc3Cl)CC2)c1,28.4% (inactive)
14,CCc1ccc(CNC(=O)C2CCN(c3nnc(C)c4c(C)n(-c5ccc(C)cc5)nc34)CC2)cc1,96.1% (active)
15,COc1ccc2[nH]c3c(C)c4cc[n+](C)cc4c(C)c3c2c1,50.4% (inactive)
16,O=C(OC12CC3CC(CC(C3)C1)C2)c1ccc(NCc2cc(O)ccc2O)cc1,66.6% (active)
17,O=C(O)CCCCCNc1ncnc2ccc(Br)cc12,1.66% (inactive)
18,Cc1cc(C(=O)N/N=C/c2cc([N+](=O)[O-])cc(C)c2O)n[nH]1,11.2% (inactive)
19,CC1(C)C(=O)C2(CCCCC2)C(=O)OC1c1cccs1 (stereo not drawn),4.16% (inactive)
20,Cc1cccc(C(=O)OC(C)CN2CCN(C)CC2)c1 (stereo not drawn),-41.9% (inactive)
21,CSCCC(NS(=O)(=O)c1ccc2c(c1)oc(=O)n2C)C(=O)NC1CCCc2ccccc21 (stereo not drawn),4.17% (inactive)
22,CC1(C)CC(N2CCN(C(c3ccccc3)c3ccccc3)CC2)=CC(=[N+]2CCCCC2)C1,94% (active)

row,Compound,inhibition
1,CCOC(=O)N1CCN(C(=O)C2CCCN(c3ncnc4c3sc3cccc(F)c34)C2)CC1 (stereo not drawn),28.8% (inactive)
2,Cc1ccc2c(O)c(Cc3ccccc3)c(=O)[nH]c2n1,2.8% (inactive)
3,CCOc1ccc(C(=O)CCC(=O)Nc2ccncc2)cc1,8.37% (inactive)
4,CC(C)CC[n+]1ccn(C2=C([O-])c3ccccc3C(=O)/C2=N\S(=O)(=O)c2ccccc2)c1,91.1% (active)
5,CN(C)CCN=c1cc(-c2ccccc2)oc2ccc(Cl)cc12,-36.2% (inactive)
6,COc1cc(NC(=O)c2[nH]cnc2C(N)=O)cc(C(=O)Nc2cccc(C(F)(F)F)c2)c1,89.9% (active)
7,COc1ccc2oc(N)nc2c1,7.49% (inactive)
8,Clc1ccc(C[n+]2cc(-c3ccc(Cl)cc3)n3c2CCC3)cc1,47.5% (inactive)
9,CS(=O)(=O)c1ccc2nnn(OCC(=O)Nc3cccc(C#N)c3)c2c1,10.8% (inactive)
10,CN(CCc1ccccn1)C(=O)CCC1CCCN(Cc2ccccc2OC(F)F)C1 (stereo not drawn),-12.8% (inactive)
11,CCN(CC(=O)Nc1ccc(OC)cc1)C(=O)CSCc1ccc(C)cc1,-0.141% (inactive)
12,Cc1ccc(/C=N/NC(=O)C2=NNC(c3ccccc3)(c3ccccc3)C2)c(O)c1,76.5% (active)
13,O=C(Oc1ccc(-c2nc(-c3ccccn3)no2)cc1)c1ccccc1,36.6% (inactive)
14,CCOC(=O)C1CCCN(C(=O)/C=C/c2ccc(OC)cc2)C1 (stereo not drawn),-11.1% (inactive)
15,CCCCN(C(=O)c1ccc(OC(F)(F)F)cc1)c1c(N)n(CCC)c(=O)[nH]c1=O,-1.56% (inactive)
16,COC(C[C@H](O)CC(=O)COCc1ccccc1)OC,-3.12% (inactive)
17,CSc1ncc(Sc2ccccc2)c(C(=O)O)n1,5.79% (inactive)
18,CCC1([N+](=O)[O-])COC(c2ccc(C(C)C)cc2)OC1 (stereo not drawn),-55.6% (inactive)
19,N#Cc1cc([N+](=O)[O-])ccc1Oc1cccc(/C=N/NC(=O)c2ccc(Cl)cc2)c1,4.52% (inactive)
20,CC(C)c1nc2oc3c(N4CCN(C)CC4)ncnc3c2c2c1CCC2,5.53% (inactive)
21,Cc1cccc(/C(N)=N/OC(=O)c2ccccc2Cl)c1,-7.17% (inactive)
22,Clc1cccc(-c2nc(NCC3CCCO3)c3ccccc3n2)c1 (stereo not drawn),-7.27% (inactive)

row,Compound,inhibition
1,COc1ccc2[nH]c3c(c2c1)CCN1C(=O)C(CC(=O)NCCCN(C)C)C[C@H](C(=O)N2CCOCC2)[C@@]31CCC1CCCC1 (stereo partly drawn),-12.1% (inactive)
2,COc1cc2c(cc1OC)CN(CC(=O)Nc1ccc(F)cc1)CC2,4.57% (inactive)
3,CCCCN1CC(COCc2ccccc2)OCCS1(=O)=O (stereo not drawn),6.74% (inactive)
4,CC(=O)c1ccc(S(=O)(=O)N2CCC3(CC2)OCCO3)cc1,8.67% (inactive)
5,CCN(CC(=O)NCCCN1CCOCC1)S(=O)(=O)c1cc(Cl)ccc1Cl,12.6% (inactive)
6,CC(C(=O)NC1CCCC1)N1CCN(S(=O)(=O)c2ccccc2Cl)CC1 (stereo not drawn),-2.61% (inactive)
7,COc1cc2c(cc1OC)C(Nc1ccc(S(N)(=O)=O)cc1)=NC(C)(C)C2,12.1% (inactive)
8,CC(C)(C)CC(C)(C)NCC(O)COCCOc1ccc(Br)cc1 (stereo not drawn),85.9% (active)
9,CC(=O)NCCNC(=O)c1cc(-c2cccc3ccccc23)nc2ccccc12,9.13% (inactive)
10,COc1ccc(/C=C/C2=CC(C)(C)NC(=S)N2)c(OC)c1,10.5% (inactive)
11,COc1ccc(S(=O)(=O)N2CCCC2CNC(=O)C(=O)NC2CC2)cc1 (stereo not drawn),-5.39% (inactive)
12,CC(=NNC(=S)N1CCCCCC1)c1ccccn1,58.9% (inactive)
13,Cc1ccc(-c2nn(C(C)(C)C)c3ncnc(N)c23)cc1,3.91% (inactive)
14,O=C(/C=C/Sc1ncn[nH]1)c1ccc(Cl)cc1,90.5% (active)
15,CC1(C)N=C(N)NC(Nc2ccc(Cl)cc2)=N1,4.8% (inactive)
16,CC(C)c1ccc(S(=O)(=O)N2CCN(C(=O)CN3C(=O)NC(C)(c4ccccc4)C3=O)CC2)cc1 (stereo not drawn),-4.8% (inactive)
17,CC1CCCN(C(=O)CN2C(=O)c3ccccc3S2(=O)=O)C1 (stereo not drawn),11.4% (inactive)
18,CN(C)CCNC(=O)c1ccc(Cl)c2cc3ccccc3nc12,74.8% (active)
19,CCn1nnc2cc(C(=O)Nc3ccc(C(=O)OC(C)C)cc3)ccc21,21.6% (inactive)
20,O=C(NN=Cc1ccc([N+](=O)[O-])cc1)C1CC1,-20.4% (inactive)
21,COc1cccc2c1C(=O)c1c(O)c3c(c(O)c1C2=O)CC(O)(C(C)=NNC(=O)c1ccc(Cl)c(Cl)c1)CC3OC1CC(N)C(O)C(C)O1 (stereo not drawn),82.2% (active)
22,O=C1CC(N2CCN(C(c3ccccc3)c3ccccc3)CC2)C(=O)N1 (stereo not drawn),-6.57% (inactive)

row,Compound,inhibition
1,CCCc1nc2c(c(=O)c3ccccc3n2C)c(=O)n1C1CCCCCC1,73.5% (active)
2,CC[C@]12c3[nH]c4ccc(Cl)cc4c3CCN1C(=O)[C@@H](CC(=O)NCCCOC)C[C@@H]2C(=O)N1CCN(C(=O)c2ccco2)CC1,-7.5% (inactive)
3,COc1ccc(C(=O)NC(Cc2ccc(OC(=O)c3ccc(OC)cc3)cc2)C(=O)O)cc1 (stereo not drawn),3.82% (inactive)
4,O=C1CC[C@@H]2CC3(C[C@@H]4CCN1[C@H]24)Nc1cc([N+](=O)[O-])ccc1NC3=NC1CCCCC1 (stereo partly drawn),-4.61% (inactive)
5,COc1cc(C)cc(CN2CCC(Cc3ccccc3)CC2)c1O,2.68% (inactive)
6,COc1ccc(S(=O)(=O)N2CCC(C(=O)N3CCc4ccccc4C3)CC2)cc1OC,1.79% (inactive)
7,Cc1ccc(NC(=O)c2cccc(S(=O)(=O)N3CCCc4ccccc43)c2)nc1,23.9% (inactive)
8,CC(=O)N1CCc2ccc(N)cc21,6.31% (inactive)
9,COc1ccc(CCNc2cc(N3CCN(C(=O)c4ccccc4OC)CC3)ccc2[N+](=O)[O-])cc1OC,77.2% (active)
10,CSc1nc(-c2ccccc2)nc(C(Cl)Cl)n1,87.8% (active)
11,CC(C)(C)n1nc2c(c1NC(=O)c1ccc(S(=O)(=O)N3CCCC3)cc1)CS(=O)C2 (stereo not drawn),-11.4% (inactive)
12,COc1ccc(C2NCCCC2c2ccccc2)cc1 (stereo not drawn),14.7% (inactive)
13,Cc1nn(Cc2ccc(Cl)cc2)c(Cl)c1/C=N/NC(=O)c1cccnc1,18.6% (inactive)
14,CCn1c(CC(=O)Nc2ccc(C)cc2)nnc1SCC(=O)Nc1nc(C)cs1,6.57% (inactive)
15,S=C(NCc1cccnc1)Nc1ccc(Cl)cc1Cl,-6.79% (inactive)
16,COc1ccc(N2C(=O)C(CC(=O)Nc3ccccc3)N(Cc3ccc(OC)c(OC)c3)C2=O)cc1 (stereo not drawn),-7.22% (inactive)
17,COc1cc2c(cc1OC)CN(C(=O)c1cc(S(=O)(=O)N3CCCCC3)ccc1Cl)CC2,10.9% (inactive)
18,COc1cccc(CC(=NO)c2cccc(OC)c2)c1,-0.084% (inactive)
19,O=C(C[C@H]1C[C@H](C(=O)N2CCOCC2)[C@@]2(CCC3CCCC3)c3[nH]c4ccc(Cl)cc4c3CCN2C1=O)NCc1ccco1,21.2% (inactive)
20,O=[N+]([O-])/C=C/c1ccc2c(ccn2Cc2ccccc2)c1,69.6% (active)
21,CSc1ncc(Cl)c(C(=O)Nc2cc(C)ccc2C)n1,18.6% (inactive)
22,CC(=O)NC(Cc1ccc(F)c(F)c1)C(=O)NC1CCN(C(=O)c2ccc(C)cc2)CC1 (stereo not drawn),7.52% (inactive)
